Bioassay records as filed in PubChem.
Shown are actives, neighbours in structure and some others; about 7.8% of the full set was active somewhere.
HCV inhibitor: blocks hepatitis C virus | Potency, µM (titrated, usually from 41.8 µM), usual class: inhibitors | AID 651820 | 3.4% of 340,000 active | Huh7.5.1 HCVcc-Cre infection, luciferase reporter, 44 h; active = well fitted inhibition curve with a large enough effect; inconclusive = small, poorly fitted or top-dose-only effect, or another doubt; inactive = no such curve, though single readings can be large or run the other way
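After 44 h co-culture of compound, cells and HCVcc-Cre (~0.5 moi), substrate is added for 15 min at room temperature and luciferase measured over 15 sec. Cells were seeded at 1,000/well and pre-cultured 4 h.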
HCMV antiviral: inhibitors of human cytomegalovirus | HFF cells, HCMV-luciferase reporter, 72 h; stronger effect = lower value | activity change, negative = inhibition, % at 57.5 µM | 4.5% of 410,000 active; in the data active = activity change below about -60%; inconclusive = no clear call, values can overlap the other calls; inactive = above about -39%
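Human foreskin fibroblasts infected with luciferase-reporter HCMV at MOI 1 PFU/cell, compounds at two doses. Luciferase measured 72 h post infection; normalized to buffer-only basal and Salinomycin (10uM) controls.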
Marburg entry inh: blocks Marburg virus binding to or entry into cells | Marburg virus pseudotyped entry inhibition, cell reporter | Potency, µM (top dose mostly 37.8 µM), most hits filed as inhibitors | 1.8% of 300,000 active | AID 540276; calls by dose curve; tested in HEK293 cells
Lassa entry inh: Lassa virus entry inhibition. Potency, µM (series often up to 37.9 µM), usual class: inhibitors. 1.2% of 300,000 active. Lassa virus pseudotype entry inhibition, cell reporter; calls by dose curve; tested in HEK293 cells; note: nearly all actives have a fitted effect of over 50% in size
Vaccinia mCherry: inhibitors of vaccinia virus infection (mCherry reporter signal); Vaccinia virus mCherry reporter infection, fluorescence; Potency, µM (doses to about 36.5 µM), hits mostly inhibitors; 0.63% of 310,000 active; calls by dose curve; tested in A549 cells; note: nearly all actives have a fitted effect of over 35% in size
Vaccinia Venus: vaccinia inhibition (Venus reporter) | Potency, µM (series often up to 36.5 µM), usual class: inhibitors | AID 720580 | 0.46% of 330,000 active | Vaccinia virus Venus reporter expression, fluorescence; calls by dose curve; tested in A549 cells; note: nearly all actives have a fitted effect of over 30% in size
Of the large screens only hits and unclear results are named; the others gave an inactive call.

O=C(O)Cn1c(O)c(C2=c3ccccc3=NC2=O)sc1=O	none (no result: Marburg entry inh, Lassa entry inh, Vaccinia mCherry, Vaccinia Venus)
COCCCNC(=O)c1oc2c(c1C)-c1nn(Cc3ccc(Cl)cc3)cc1CC2	none (no result: HCV inhibitor, Marburg entry inh)
CCc1ccccc1NC(=O)CN1CCN(C(=O)CNC(=O)Cc2cccc3ccccc23)CC1	HCV inhibitor 11.2µM (no result: Marburg entry inh, Lassa entry inh, Vaccinia mCherry, Vaccinia Venus)
COc1ccc(-c2nn(-c3ccccc3)cc2/C=N/NC(N)=S)cc1OC	HCV inhibitor 11.2µM, Marburg entry inh inconclusive, Lassa entry inh inconclusive, Vaccinia mCherry inconclusive, Vaccinia Venus inconclusive
COCc1cc(C)nc(SCC(=O)Nc2ccccc2C)c1C#N	none
O=C1OCCC1Sc1nnc(-c2ccc(Cl)cc2Cl)o1 (configuration not stated)	Marburg entry inh 5µM, Lassa entry inh inconclusive
COCCNC(=O)C1CCCN(C(=O)c2cc(-c3cccs3)oc2C)CC1 (configuration not stated)	HCMV antiviral -67 (no result: HCV inhibitor, Marburg entry inh, Lassa entry inh)
Cc1ccc(C(=O)O/N=C(\N)c2ccccn2)c(Cl)c1	HCMV antiviral -80.4 (no result: Marburg entry inh, Lassa entry inh, Vaccinia mCherry, Vaccinia Venus)
COc1ccccc1NC(=O)Nc1ccc(NC(=O)c2ccccc2O)cc1	HCV inhibitor 13µM (no result: Marburg entry inh, Lassa entry inh, Vaccinia mCherry, Vaccinia Venus)
O=C(CCCCn1c(=O)c2ccccc2n(CC(=O)Nc2ccc(F)cc2F)c1=O)NCc1ccccc1Cl	none (no result: HCV inhibitor)
NS(=O)(=O)c1ccc(N=Nc2c(O)ccc3ccccc23)cc1	none
CN(CCc1ccccc1)C(=O)c1ccc(NC(=O)Cc2ccc(NC(=O)C3CCCN(C(=O)C4CCC4)C3)cc2)cc1 (configuration not stated)	HCV inhibitor inconclusive, HCMV antiviral -70, Vaccinia mCherry 10µM, Vaccinia Venus inconclusive (no result: Lassa entry inh)
CCOc1ccc(N2C(=O)C3=C(C(c4ccc(Cl)cc4)=NCCN3)C2c2cccnc2)cc1 (configuration not stated)	HCV inhibitor inconclusive, Marburg entry inh 11.2µM, Lassa entry inh inconclusive
Cc1ccc(C)c(N2CCN(C(=O)c3cccn3-c3nnc(N4CCCCC4)s3)CC2)c1	none (no result: HCV inhibitor, Marburg entry inh)
CN(C)C=NC(=O)c1cc2c(n(-c3ccccc3)c1=O)CC(C)(C)CC2=O	Lassa entry inh inconclusive (no result: HCV inhibitor)
COc1cc(C(=O)CC2(O)C(=O)N(Cc3ccccc3Cl)c3ccccc32)cc(OC)c1OC (configuration not stated)	HCMV antiviral -71, Lassa entry inh inconclusive (no result: HCV inhibitor)
Cc1ccc(C(=O)N2CC(=O)Nc3ccc(Br)cc3C2c2ccc(F)cc2)cc1C (configuration not stated)	Marburg entry inh inconclusive, Lassa entry inh inconclusive (no result: HCV inhibitor)
N#Cc1cccc(NC(=O)Cn2nc(Cc3ccncc3)c3ccccc3c2=O)c1	none (no result: HCV inhibitor)
Cc1ccc(NS(=O)(=O)c2cccc(C(=O)NC3CCN(Cc4ccccc4)CC3)c2)c(C)c1	HCV inhibitor 14µM (no result: Marburg entry inh, Lassa entry inh, Vaccinia mCherry, Vaccinia Venus)
Cc1nc2c3ccccc3nc(NNC(=O)CCC(=O)O)n2n1	Marburg entry inh inconclusive (no result: HCV inhibitor)
COc1cccc(/C(O)=C2\C(=O)C(=O)N(c3ccccn3)[C@H]2c2ccccc2OC)c1	none (no result: HCV inhibitor, HCMV antiviral, Lassa entry inh, Vaccinia mCherry, Vaccinia Venus)
COC(=O)c1ccc(NC(=O)C2C3C=CC(C3)C2C(=O)O)cc1 (configuration not stated)	HCMV antiviral -98 (no result: Marburg entry inh, Lassa entry inh, Vaccinia mCherry, Vaccinia Venus)
O=C1CN(c2nc(-c3cccs3)nc3sc4c(c23)CCCC4)CCN1	HCV inhibitor 5.6µM, Marburg entry inh inconclusive, Lassa entry inh inconclusive, Vaccinia Venus inconclusive
COc1ccccc1NS(=O)(=O)c1ccc(C)c(C(=O)NC2CCN(Cc3ccccc3)CC2)c1	HCV inhibitor 2.2µM, HCMV antiviral -76, Marburg entry inh inconclusive, Lassa entry inh inconclusive
COc1ccccc1CCNC(=O)c1cc(C2CC2)nc2c1cnn2C(C)C	HCV inhibitor 8.9µM, Marburg entry inh inconclusive, Lassa entry inh inconclusive
